# Assay outcomes (PubChem)
# CRFR2-BP antag = antagonists of CRF-BP/CRF-R2 complex, primary screen, cell-based, HEK293, calcium dye fluorescence, uHTS; CRF-induced calcium fluorescence; 0.59% of 350,000 active; inhibition, % at 11.8 µM;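 active means inhibition of the ligand-induced calcium signal above about 50% at the single tested concentration, limit read from the data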
# NTR1 agonist = agonists of human NTR1, primary screen, imaging, U2OS cells, beta-arrestin-GFP, high content. NTR1-U2OS beta-arrestin-GFP spot imaging, agonist mode. activation, % at 20 µM. 0.17% of 330,000 active;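 active means activation at or above 40% of the spot to cytoplasm intensity ratio, with at least 20 cells analyzed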;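 further: 0% = DMSO without peptide and 100% = 100 nM NTR1 peptide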
# Target sequence (P30989 whole entry, looked up): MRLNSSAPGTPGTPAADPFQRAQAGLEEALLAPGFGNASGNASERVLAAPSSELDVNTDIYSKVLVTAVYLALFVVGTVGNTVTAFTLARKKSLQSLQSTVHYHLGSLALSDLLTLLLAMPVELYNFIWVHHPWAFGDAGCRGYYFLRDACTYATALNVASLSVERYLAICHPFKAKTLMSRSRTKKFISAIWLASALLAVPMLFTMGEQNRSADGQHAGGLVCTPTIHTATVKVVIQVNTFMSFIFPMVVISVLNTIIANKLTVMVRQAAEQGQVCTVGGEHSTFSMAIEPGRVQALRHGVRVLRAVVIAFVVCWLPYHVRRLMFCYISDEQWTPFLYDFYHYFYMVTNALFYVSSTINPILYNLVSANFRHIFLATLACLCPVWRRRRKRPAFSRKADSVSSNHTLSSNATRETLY
# CRFR2-BP ag = agonists of CRF-BP/CRF-R2 complex, primary screen, cell-based, HEK293, calcium dye fluorescence, uHTS. 0.46% of 350,000 active. CRF-binding protein / CRF receptor 2 complex (human). calcium dye fluorescence (FLIPR); percent of saturating CRF peptide response. AID 588473, 2011. activation, % at 13.2 µM;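 active means activation of at least 50%, plus an integration ratio under a set limit after plate pattern correction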;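 further: plate controls were neutral control wells without compound for no effect and CRF at EC100 for full effect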
# V-ATPase pH = regulators of yeast V-ATPase proton pumping, primary screen, pHLuorin cytosolic pH fluorescence; S. cerevisiae; response, % at 10 µM; 0.37% of 350,000 active; in the data active means response mostly above about 7.3%, no sharp cut-off; inactive means mostly below about 5.4%; further: actives read high
# Active calls of the source: *; / = no result shown. Only some compounds are listed: those with a hit (about 1.5% of all), similar ones and a draw of the others.
SMILES,CRFR2-BP antag,NTR1 agonist,CRFR2-BP ag,V-ATPase pH
O=C(Nc1ccccc1)OCC1COC(c2ccccc2)(c2ccccc2)O1 (stereo unspecified),9.7,/,2.6,0.6
Cc1ccc(S(=O)(=O)CCC(=O)Nc2cc(Cl)ccc2-n2cncn2)cc1,50.3*,1.2,-0.2,2.0
COc1cc(/C=C2\SC(=S)N(NS(=O)(=O)c3ccccc3)C2=O)ccc1O,-36.4,0.4,26.6,-0.4
Nc1nc(-c2ccccc2)c(-c2ccccc2)n1N,-29.9,20.6,4.2,-1.4
Oc1cc2ccccc2cc1-c1n[nH]c(=S)o1,61.0*,0.2,-1.6,0.1
O=C(COC(=O)c1ccc(S(=O)(=O)N2CCOCC2)cc1)Nc1ccccc1OC(F)F,3.4,2.0,-0.1,-2.7
COc1cc(S(=O)(=O)NCC(c2ccco2)N2CCCCC2)ccc1NC(C)=O (stereo unspecified),-4.1,0.8,0.3,6.0
COc1cccc(/C=C/c2nc(S(=O)(=O)c3ccccc3)c(N(C)C)o2)c1,2.6,0.6,0.9,0.8
O=C(NCCC(=O)N(Cc1ccco1)Cc1cccs1)c1ccc([N+](=O)[O-])cc1,25.6,-0.9,-2.1,11.2
Nc1c(Br)cc2c([nH]c(=O)c3ccccc32)c1Br,12.0,/,-2.7,2.1
COc1cc(/C=C/C(=O)c2ccc(C)c([N+](=O)[O-])c2)cc(OC)c1O,-59.1,30.2,-7.9,-0.9
Cc1nn(C)cc1CN(C)C(=O)c1ccc(OC2CCN(Cc3ccccn3)CC2)cc1,56.7*,0.1,1.9,5.6
O=C(Cc1coc2cc(O)ccc12)NNC(=O)c1ccc(Br)s1,9.2,1.1,1.4,-3.5
C#CCOCCOCCOCCNc1nc(N2CCN(C(=O)CCCCCCCCCCNC(=O)Cn3cc(CCCCCN)nn3)CC2)nc(N2CCN(C(=O)CCCCCCCCCCNC(=O)[C@H]([C@@H](C)CC)n3cc(CCCCCN)nn3)CC2)n1,-60.7,6.2,89.2*,0.6
N#CC1=C(N)OC2=C(C(=O)CC(c3ccccc3)C2)C1c1ccc2c(c1)OCO2 (stereo unspecified),59.5*,1.0,-2.3,-0.4
O=c1c2[nH]c3ccc(Br)cc3c2ncn1Cc1ccncc1,17.8,-1.1,-1.4,/
O=C1NC(=S)S/C1=C\C=C\c1ccc([N+](=O)[O-])o1,-51.7,/,47.5,54.0*
Cc1ccc(OCC(=O)Nc2cc(Cl)ccc2-n2cncn2)c(C)c1,-3.6,/,-1.2,/
CC1(C)c2[nH]c3ccccc3c2C[C@H]2C(=O)N(Cc3ccccc3)C(=O)N21,60.3*,2.2,0.2,-2.1
Cc1cc(C(F)(F)F)c(C#N)c(SCC(=O)Nc2nc3ccccc3s2)n1,-164.0,7.3,80.2*,0.4
Cc1cccc(C(=O)NC(=S)N2CCN(C(=S)NC(=O)c3cccc(C)c3)CC2)c1,50.2*,-1.0,-0.7,-2.5
COc1cc2nc(/C=C/c3ccc(N(C)C)cc3)sc2cc1SC,-486.2,/,331.7*,-7.7
CCc1c(C)nc(N2CCN(c3ccc(OC)cc3)CC2)[nH]c1=O,4.6,1.1,-0.2,-0.8
Cc1cccc(N2CC(O)(c3cccs3)[N+]3=C2CCCC3)c1 (stereo unspecified),94.5*,0.7,1.6,1.3
COc1ccc(/C=C2\SC(=S)N(CC(=O)NCCO)C2=O)cc1,59.8*,3.8,1.3,-0.1
SMILES,CRFR2-BP antag,NTR1 agonist,CRFR2-BP ag,V-ATPase pH
CCN(CC)CCN(C(=O)c1ccc2c(c1)CCCC2)c1nc2ccc(F)cc2s1,-19.3,3.1,2.0,1.5
C=CCN(c1ccccc1)S(=O)(=O)c1cccc(C(=O)O)c1,97.9*,0.0,-5.1,5.6
O=C(Nc1cc(Cl)ccc1C(=O)O)c1ccc(CN2C(=O)c3ccccc3C2=O)cc1,42.0,/,-3.7,1.2
Cc1ccc(S(=O)(=O)N/N=C/c2ccc(OC3CSC3)cc2)cc1,-61.2,6.8,75.4*,7.7
COc1ccccc1OCc1ccc(C(=O)Nc2ccccc2F)cc1,18.7,0.3,-6.4,0.6
COc1ccccc1-c1nnc(NC(=O)C(C)C)s1,0.9,-0.1,-0.4,8.0*
CCCc1nc2nc(C)c(NS(=O)(=O)c3ccc([N+](=O)[O-])cc3)c(=O)n2[nH]1,-1.1,-1.0,1.5,0.8
CC(C)c1cc(N2CCC(=O)NC2=O)cc(C(=O)O)c1O,52.0*,-1.3,0.3,-4.7
N=C1/C(=C/c2coc3ccccc3c2=O)C(=O)N=C2SC(c3ccco3)=NN12,-105.2,-0.1,168.1*,5.2
O=C(NCc1ccc(F)cc1)C(=O)NCC1OCCN1C(=O)c1ccc(Cl)cc1 (stereo unspecified),59.7*,-0.1,-5.4,-5.1
CN(Cc1ccccc1)S(=O)(=O)c1nnc(NC(=O)c2ccc(F)cc2)s1,59.1*,0.4,0.3,-1.9
O=C(NC(Nc1nc2ccc([N+](=O)[O-])cc2s1)(C(F)(F)F)C(F)(F)F)c1ccccc1Cl,8.2,3.1,25.3,-1.8
CC1=NN2C(=N)/C(=C\c3cc(C)n(-c4ccccc4)c3C)C(=O)N=C2S1,-26.3,0.0,0.9,2.5
CNc1nc2[nH]c(=O)c3c(c2s1)OC(N)=C(C#N)C3c1cccc(F)c1 (stereo unspecified),-157.2,1.0,103.2*,3.4
COc1cc(/C=C/C(=O)c2ccc(NS(=O)(=O)c3ccc(C)cc3)cc2)cc(OC)c1O,-48.4,/,4.0,113.1*
CCOC(=O)/C(=C/C=C1\Sc2cc(C)c(C)cc2N1CC)C(C)=O,-92.6,/,156.3*,0.3
CN(C)C(=O)COC(=O)[C@H](Cc1ccccc1)NC(=O)c1ccco1,-41.7,1.8,106.6*,-2.1
N#C/C(=C\c1ccc(N2CCCCC2)o1)C(=O)Nc1cccc(Br)c1,-265.5,-4.0,312.1*,-2.7
Cc1ccc2nc(N3CCN(c4cccc(C)c4C)CC3)c3nnnn3c2c1,-9.2,14.7,1.4,0.8
CN(C)c1ccc(NC(=O)COC(=O)c2ccc3c(c2)OCO3)cc1,-21.1,3.6,3.8,-0.4
CCOC(=O)/C(=C/C=C1\Sc2ccccc2N1CC)C(C)=O,-233.2,-1.1,237.5*,1.1
CCCCCCN1CC(O)=C(c2nc3ccccc3[nH]2)C1=N,-0.1,-0.3,0.1,13.2*
CC(C)(C)c1ccc(-n2nc(C#N)c(Cl)cc2=O)cc1,13.6,-1.7,51.3*,2.9
CC1=Nc2ccccc2/C1=C\c1nc(-c2ccc(C(F)(F)F)cc2)oc1O,-204.8,-2.8,121.1*,-2.5
CN(C)S(=O)(=O)c1ccc(C(=O)OCC(=O)Nc2ccc(OC(F)F)cc2)cc1,96.0*,0.6,3.4,0.2
Cc1nc2ccccn2c1C(=O)CSc1ccccc1,-21.9,1.5,-1.0,1.8
COCCCn1c(=NC(C)=O)c(C#N)cc2c(=O)n3cccc(C)c3nc21,-0.3,0.9,7.0,3.6
